Consider 73 molecules from the supplement of paper PMC11150407.

SMILES strings stand for the structures. Among all 3,000 compounds or so, about 45 (2%) showed an effect of 50% or more. This is one part of a sample in which strong results are shown more often than they occur.

In this assay the test system is MOLM1 and UCSD/AML1 (averaged). The experiment in a line: cell viability relative to DMSO control (POC); higher = less growth inhibition. The settings on record: 1 µM; 72 h. The method, then: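 Primary viability screen in the 3q26 EVI1-high AML cell lines MOLM1 and UCSD/AML1, compounds at 1 uM for 72 h. ATP CellTiter-Glo read-out given as percent viable over DMSO control (POC), averaged over duplicates. This mapping covers the TimTec NDL-3000 natural derivative library, whose compounds are identified by TimTec catalogue codes (ST...).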
A word on the cell viability: it is a read-out of living cells in per cent, often relative to untreated cells. On to `Cc1ccc(N2C3=C(C(=O)CC(C)(C)C3)C(c3ccc(O)cc3)C3=C2CC(C)(C)CC3=O)cc1`, for which the cell viability turned out to be 89.8%.
Under `Cc1cc2c(C(C)C)c(O)c(O)c(C=NCCN3CCN(C)CC3)c2c(O)c1-c1c(C)cc2c(C(C)C)c(O)c(O)c(C=NCCN3CCN(C)CC3)c2c1O` stands 98.8%.
The same measure for `O=C(O)/C=C/c1ccc(Cl)c(Cl)c1`: 97.8%; for `O=C(N/N=C\c1cc(Br)cc(Br)c1OC(=O)c1cccc(F)c1)c1ccc2c(c1)OCO2`: 64.1%; for `COc1ccc(/C=C/C(=O)c2ccccc2)cc1COc1ccc(NC(C)=O)cc1`: 40%.
`CC(C)(C)c1ccc(C(=O)NCC(=O)O)cc1`: the cell viability amounted to 95.9%.
As for `Cc1ccc(-n2c(SCc3cn4ccccc4n3)nc3c(=O)[nH]cnc32)cc1`, the cell viability is 98.3%.
Consider `Cc1ccc(C(=O)N2N=C(c3c(-c4ccccc4)c4cc(Br)ccc4[nH]c3=O)CC2c2ccccc2)cc1` (stereo not drawn), for which the cell viability was determined as 100%.
For the molecule `COc1ccc(/C=C/C(=O)c2ccccc2)cc1COc1ccc([N+](=O)[O-])cc1`, the cell viability amounted to 101%.
In the case of `CC(=O)/C=C(\C)NC(C)C(=O)O` (stereo not drawn), the cell viability came out at 102%.
As for `Cc1cc2c(C(C)C)c(O)c(O)c(/C=N/N3CCN(C)CC3)c2c(O)c1-c1c(C)cc2c(C(C)C)c(O)c(O)c(/C=N/N3CCN(C)CC3)c2c1O`, the cell viability came out at 4.5%.
Under `CC(=O)OCC1OC(OC(C)=O)C(OC(C)=O)C(OC(C)=O)C1OC(C)=O` (stereo not drawn) stands 109%; under `O=C(/C=C/c1cccc([N+](=O)[O-])c1)c1ccc2c(c1)OCO2`, 98.1%.
Under `COc1cc(C(=O)Nc2ccc(C(=O)NCc3ccccc3)cc2)cc(OC)c1OC` stands 87%; under `CCOC(=O)c1ccc2[nH]c(-c3ccccc3)cc(=O)c2c1`, 7.45%.
The same measure for `COC(=O)C1=C(C)NC(SCC(=O)c2ccc3c(c2)OCO3)=C(C#N)C1c1cccs1` (stereo not drawn): 95.7%.
Consider `COc1cc(C(=O)NCc2ccc3c(c2)OCO3)c(Br)c(OC)c1OC`, for which the cell viability came out at 105%.
The same measure for `O=c1[nH]c(=O)n(C2C[C@H](O)[C@@H](CO)O2)cc1I` (stereo partly drawn): 89.8%; for `O=C(/C=C/c1ccccc1)c1ccc(O)cc1`: 2.68%; for `Cc1cccc(NC(=O)CSc2nc3c(=O)[nH]cnc3n2C)c1C`: 95.1%.
The same measure for `O=C(O)/C=C/c1c(Cl)cccc1Cl`: 94.6%.
The same measure for `O=C(/C=C/c1ccc2c(c1)OCO2)c1ccc2c(c1)OCCO2`: 104%.
Take `CCCCCC1CCC(=O)N1CCN=Cc1c(O)c(O)c(C(C)C)c2cc(C)c(-c3c(C)cc4c(C(C)C)c(O)c(O)c(C=NCCN5C(=O)CCC5CCCCC)c4c3O)c(O)c12` (stereo not drawn): the cell viability came out at 86.9%.
In the case of `O=C(CSc1nc2c(=O)[nH]cnc2n1-c1ccccc1)NC1CCCC1`, the cell viability came out at 91.7%.
On to `Cc1ccc(NC(=O)CSc2nc3c(=O)[nH]cnc3n2CC2CCCO2)c(Cl)c1` (stereo not drawn), for which the cell viability came to 98.7%.
Take `COc1ccc(-c2nnc(SCc3nc4ccccc4[nH]3)o2)cc1OC`: the cell viability worked out at 95.3%.
Under `COc1cc(C(=O)NCC(C)NC(=O)c2cc(OC)c(OC)c(OC)c2)cc(OC)c1OC` (stereo not drawn) stands 99.3%; under `CC1CCc2nc(S[C@H]3CC(=O)[C@@H]4OC[C@H]3O4)nc(C(F)(F)F)c2C1` (stereo partly drawn), 39.9%.
Under `C=CCN(C(=O)CSc1nc2ccccc2c(=O)[nH]1)c1ccccc1` stands 88.4%; under `Cc1ccc(-n2c(SCC(=O)Nc3ccccc3C(F)(F)F)nc3c(=O)[nH]cnc32)cc1`, 108%; under `CCN(CC)c1ccc2cc(-c3ccc(OC)cc3)c(=O)oc2c1`, 88.7%.
Under `CC1(C)C2CCC1(CS(=O)(=O)Nc1ccncc1)C(=O)C2` (stereo not drawn) stands 106%; under `CCCCCOc1ccc(C2=NOC(=O)/C2=C\c2cc(Cl)ccc2O)cc1`, 92.3%; under `COc1ccc(C2c3[nH]c4ccccc4c3CCN2C(=O)/C=C/c2cc(OC)c(OC)c(OC)c2)cc1` (stereo not drawn), 32.6%.
Take `COc1cc(C(=O)Nc2ccccc2C(=O)Nc2ccccc2)cc(OC)c1OC`: the cell viability was 36%.
Under `COc1ccc(C(=O)CC2(O)C(=O)N(Cc3cccc4ccccc34)c3ccccc32)cc1OC` (stereo not drawn) stands 97.5%; under `CCOC(=O)C1=C(C)N(C)C(=O)NC1c1cc(Br)c(O)c(OC)c1` (stereo not drawn), 116%; under `CCN(CC)c1ccc2[nH]c3c(C(N)=O)cc(=O)c(=O)c=3oc2c1`, 3.99%.
Under `Nc1nc2ncc(CNc3ccc(C(=O)N[C@H](CCC(=O)O)C(=O)O)cc3)nc2c(=O)[nH]1` stands 102%; under `CCOc1ccc2oc(=O)cc(CN3CCN(CC(=O)Nc4cc(F)ccc4F)CC3)c2c1`, 98.5%.
The same measure for `COc1ccc2c(c1)c(CC(=O)NCc1ccccn1)c(C)n2C(=O)c1ccc(Cl)cc1`: 84.5%; for `COC(=O)c1cc(O)cc(O)c1`: 104%; for `Cc1[nH]c2ccccc2c1CCNC(=O)c1ccc(=O)[nH]c1`: 96.3%.
For `COc1ccc(C(=O)c2sc(Nc3ccc(F)cc3)nc2N)cc1OC`, the cell viability is 101%.
As for `CCOc1ccccc1C(=O)NCCc1c(C)[nH]c2ccccc12`, the cell viability came out at 105%.
As to `COc1cc(C2C(C#N)=C(N)Oc3n[nH]c(-c4ccccc4)c32)cc(OC)c1OC` (stereo not drawn), the cell viability amounted to 100%.
On to `CC(NC(=O)c1ccccc1)C(=O)O` (stereo not drawn), for which the cell viability turned out to be 99.5%.
The same measure for `O=[N+]([O-])C1=Cc2ccccc2OC1c1ccc2c(c1)OCO2` (stereo not drawn): 2.67%; for `COc1ccc(C(=O)N2CCCc3cccc(OC)c32)cc1OC`: 90.1%; for `COc1cc(N(C(C)=O)C2OC(COC(C)=O)C(OC(C)=O)C(OC(C)=O)C2OC(C)=O)c(OC)c2c(C)cc(C)nc12` (stereo not drawn): 98.5%.
Under `COc1ccc2c(=O)c(O)c(-c3ccccc3)oc2c1` stands 62.7%; under `COc1ccc(OCc2cc(C=O)ccc2OC)cc1`, 107%; under `COc1cccc(C=Nc2ccc3cc4ccc(N=Cc5cccc(OC)c5O)cc4nc3c2)c1O`, 2.39%.
On to `Cc1ccccc1C(=O)OCC1CCCN2CCCCC12.O.O.O.O.O.O.O=[N+]([O-])O.O=[N+]([O-])O.[Co]` (stereo not drawn), for which the cell viability was 104%.
With `Cc1ccc2[nH]c(C)c(CCNS(=O)(=O)c3ccc4c(c3)OCCO4)c2c1`, the cell viability was 99.4%.
For the molecule `CCOC(=O)N1CCc2[nH]c3ccc(C)cc3c2C1`, the cell viability worked out at 42.4%.
With `O=c1cc(C(Cl)(Cl)Cl)oc2ccccc12`, the cell viability came out at 4.98%.
Under `O=C(c1ccccc1)N1CCN(CC(O)Cn2c3ccccc3c3ccccc32)CC1` (stereo not drawn) stands 99.4%; under `COc1cccc(NC(=O)Cn2c(=O)cc(C(=O)N3CCCC3)c3ccccc32)c1`, 102%; under `Cc1ccc(C)c(-c2nc(CSc3nc4c(=O)[nH]cnc4n3C)c(C)o2)c1`, 103%.
`O=C(/C=C/c1ccc(Cl)cc1Cl)c1ccc(Br)cc1`: the cell viability stood at 108%.
The same measure for `COc1ccc(-c2cc(=O)c3cc(O)ccc3o2)cc1`: 71.1%; for `O=c1cc(-c2ccc(Br)cc2)oc2ccc(Cl)cc12`: 96%.
As for `COc1ccc(-c2cc(-c3ccc4c(c3)OCO4)[nH]c(=O)c2C#N)cc1`, the cell viability was found to be 97.1%.
Regarding `CCOc1ccc(-c2nc(CSc3nc4c(=O)[nH]cnc4n3C)c(C)o2)cc1OC`, the cell viability amounted to 118%.
For `COCCN1C(=O)/C(=C\c2cc(OC)c(OC)c(OC)c2)C(C(=O)OC)=C1C`, the cell viability was determined as 101%.
As for `COc1cc(C(=O)N2c3ccccc3C(C)=CC2(C)C)cc(OC)c1OC`, the cell viability was found to be 29.3%.
The same measure for `O=C(O)c1cccc(Nc2nc(-c3ccc(Cl)cc3)nc3ccccc23)c1`: 90%; for `CCOC(=O)CCc1n[nH]c(=O)[nH]c1=O`: 88.1%.
Under `Cc1cc(C)c(NC(=O)Cn2c(=O)cc(C(=O)N3CCCCC3)c3ccccc32)c(C)c1` stands 99.4%.
Under `COc1ccc(/C=C(\C#N)C(=O)OC(C)C)c(OC)c1OC` stands 106%.
Turning to `O=c1ccoc2ccccc12`, the cell viability worked out at 93.1%.
As to `Cc1ccc(NC(=O)CN2C(=O)S/C(=C/c3cc4c(cc3Cl)OCO4)C2=O)cc1`, the cell viability came out at 92%.
